Screening results from PubChem.
A selection: hits, their analogues and other compounds. The true share with any hit is near 3.8%.
tim23-1 inh = inhibits growth of tim23-1 mutant yeast | 330,000 compounds, 1.3% hits | inhibition, % at 20 µM | S. cerevisiae tim23-1 growth, BacTiter-Glo luminescence, 24 h;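 active = growth inhibition of the mutant yeast at or above 50%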;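 also: temperature-sensitive mutant grown at 25 °C; plate controls were DMSO-treated mutant yeast for no effect and medium wells lacking yeast for full effect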
tim10-1 inh = tim10-1 yeast growth inhibition. S. cerevisiae tim10-1 ts strain growth, BacTiter-Glo, 24 h. inhibition, % at 20 µM. 330,000 compounds, 2.2% hits. AID 463190;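 active = inhibition of at least 40%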;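 also: mutant grown at 25 °C; 0% = DMSO wells with yeast and 100% = wells holding no yeast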
TIM10 inh = inhibits growth of TIM10 yeast strain; S. cerevisiae TIM10 strain growth, BacTiter-Glo luminescence, 24 h; inhibition, % at 10 µM; 330,000 compounds, 1.4% hits; AID 463195;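 active = inhibition of 40% or more at the single tested concentration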;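 also: wild-type TIM10 isogenic control strain grown at permissive 25 °C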
Yeast superoxide = lowers age-related superoxide in aged yeast cells | S. cerevisiae aged cells, superoxide DHE fluorescence; hits give low values | superoxide response (% of plate mean), % at 10 µM | 330,000 compounds, 0.18% hits;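 active = superoxide response under a set limit, about three screen SD below normal, cut at about 65% in these data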;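 also: yeast aged for seven days with compound at 30 °C before DHE staining; 100% = average MFI of all compound-treated wells on the plate with controls excluded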
NLRP3 yeast inh = blocks the NALP3 inflammasome reconstituted in yeast. Yeast reconstituted NLRP3/ASC/caspase-1, beta-gal luminescence, 24 h. inhibition, % at 10 µM. 330,000 compounds, 0.39% hits;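 active = inhibition of 50% or more; inactive = inhibition below 50%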;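 also: plate controls were induced DMSO wells for no effect and uninduced yeast grown without galactose for full effect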
tim10-1 conf = tim10-1 yeast growth inhibition, confirmed | AID 463213 | shares compounds with tim10-1 inh | inhibition, % at 20 µM | 7,400 compounds, 56% hits | S. cerevisiae tim10-1 ts strain growth, BacTiter-Glo, 24 h;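 active = inhibition of yeast growth at or above a set limit in either of two repeat tests at 20 µM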;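 also: tim10-1 mutant grown at permissive 25 °C to find synthetic lethal compounds; 0% = DMSO yeast wells and 100% = medium wells without yeast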
Starred values were filed as active, the others as inactive; . = not tested or not shown.

SMILES	tim23-1 inh	tim10-1 inh	TIM10 inh	Yeast superoxide	NLRP3 yeast inh	tim10-1 conf
O=C(CN1CCN(S(=O)(=O)c2ccccc2)CC1)Nc1ccc(Cl)c(Cl)c1	10.1	43.1*	24.9	107.7	8.5	30.0*
COc1ccc(NC(=O)CSCc2cc(=O)n3nc(C4CC4)sc3n2)cc1	-7.6	-11.3	11.1	86.8	-3.6	.
COc1cc2c(c3oc(-c4ccccc4)cc(=O)c13)C=CC(C)(C)O2	46.6	47.0*	17.3	117.4	3.4	-0.8
Cc1ccccc1OCCC(=O)OCC(=O)NC(=O)c1ccccc1	19.9	13.4	10.1	113.9	14.0	.
CCC(C)n1c(-c2cccs2)nc2nc3ccccc3nc21 (stereo unspecified)	45.6	27.9	3.3	108.3	13.1	.
CCOC(=O)C1CCN(S(=O)(=O)c2ccc(OC)c(Cl)c2Cl)CC1	14.3	40.4*	23.2	97.0	10.3	4.8
CCOC(=O)C1CN(S(=O)(=O)c2ccccc2)c2cc(S(=O)(=O)CC)ccc2O1 (stereo unspecified)	5.8	27.4	7.6	116.3	15.3	.
COC(=O)[C@]1(C)N[C@H](CN(C)C(=O)NC(C)C)[C@@H]2C(=O)N(C)C(=O)[C@@H]21	-7.2	-14.4	-7.4	108.5	10.0	.
Cc1ccc(S(=O)(=O)Nc2cccc(-c3ccc(N4CCCCCC4)nn3)c2)cc1	16.1	18.9	-2.4	71.0	15.9	.
COC(=O)c1c(-c2ccccc2Cl)noc1/C=C/N(C)C	35.0	40.4*	26.7	88.8	-12.9	25.9
Cc1ccc(OCC(=O)Nc2ccc(NC(=O)c3ccccc3)cc2)cc1C	2.4	-6.5	-12.7	103.4	10.5	.
COc1cccc(NC(=S)N/N=C2\CC3CCC2(C)C3(C)C)c1 (stereo unspecified)	17.0	41.4*	35.8	100.3	17.2	30.8*
Cn1c(-c2ccc(F)cc2)cnc1NCc1cc2c(cc1[N+](=O)[O-])OCO2	-13.6	8.7	-14.5	90.5	14.1	.
O=C(NCC1CCCCC1)c1ccc(F)cc1Cl	-7.1	-14.8	2.7	98.6	7.3	.
COC(=O)C1=C(C(=O)OC)[C@@H]2N(Cc3ccccc3)c3ccccc3[C@@]23C[C@@H](C(=O)OC)N(C(=O)c2cccs2)C3=N1	41.6	42.4*	17.8	94.3	15.2	29.6
O=C(c1ccc(Oc2ccccc2)cc1)c1nc2c(n1O)CCCC2	14.9	41.0*	30.3	97.0	-62.2	16.2
Cc1ccc(-c2csc(N3CCN(CCCn4c(-c5ccncc5)nc5ccccc54)CC3)n2)cc1	-13.8	40.5*	-1.3	96.8	-1.6	18.9
CCOC(=O)c1sc2nc3c(cc2c1N)COC(C)(CC)C3 (stereo unspecified)	30.7	42.8*	34.2	89.3	8.8	27.6
CSCCC(=O)N1CCCC(CNC(=O)c2ccc(-c3ccccc3)cc2)C1 (stereo unspecified)	32.9	40.1*	22.6	76.9	11.1	27.9
CC(=O)Nc1cccc(C(=O)/C=C/c2ccc(F)cc2)c1	20.8	40.7*	32.8	96.4	24.9	30.9*
COC(=O)CCC(=O)NC(=S)Nc1ccc(S(=O)(=O)N2CCCC2)cc1	14.7	20.2	1.5	99.5	15.8	.
CCOc1ccccc1N1CCN(C(=O)Nc2ccc(F)c(Cl)c2)CC1	47.5	47.9*	37.0	94.2	30.1	40.0*
COC(=O)c1c(NC(=O)CN2CCC3(O)CCCCC3C2c2ccccc2OC)sc(C)c1C (stereo unspecified)	31.2	40.0*	33.7	100.3	-16.6	28.4
Cc1ccc(-c2cc(C(=O)NN=C3CCCC3)c3ccccc3n2)cc1	41.5	44.3*	21.5	103.7	19.7	25.4
CC(OC(=O)[C@@H](NC(=O)c1ccco1)C(C)C)C(=O)Nc1ncc(Cl)cc1Cl (stereo partly specified)	-5.3	2.9	-4.0	83.4	9.8	.
SMILES	tim23-1 inh	tim10-1 inh	TIM10 inh	Yeast superoxide	NLRP3 yeast inh	tim10-1 conf
CCCCOc1ccc(C(=O)C(CN2CCOCC2)c2ccccc2)cc1 (stereo unspecified)	0.8	44.4*	34.2	98.3	23.6	34.5*
CCOc1ccc(C2C(C(=O)O)CCC(=O)N2C2CCCCC2)cc1 (stereo unspecified)	12.1	7.9	7.5	102.7	14.0	.
O=C(NCC1CCCCC1)c1ccc([N+](=O)[O-])cc1	17.7	8.5	-1.0	107.8	24.4	.
COc1ccc(-c2cc(C(=O)N3CCOCC3)c3cc(C)ccc3n2)cc1	32.2	33.8	17.4	108.1	18.0	.
CCOC(=O)Cc1nnc2c(Nc3ccc(Cl)cc3)nc3nonc3n12	48.6	50.5*	30.1	99.8	-16.8	33.2*
CCOC(=O)C1CCCN(C2CC(=O)N(c3cccc(C(F)(F)F)c3)C2=O)C1 (stereo unspecified)	33.4	56.2*	30.8	96.9	3.7	41.7*
CN1CC2(C)OC(=O)C(Cl)=C2CC1c1ccccc1 (stereo unspecified)	5.3	5.1	-3.8	101.5	7.0	.
O=c1c2ccccc2nc2c3ccccc3c(NCCO)nn12	35.7	41.8*	32.0	96.2	5.6	32.5*
CC(C)Cc1nc2oc3c(NCC4CCCO4)ncnc3c2c2c1CCC2 (stereo unspecified)	24.4	45.1*	24.7	93.7	7.3	26.6
O=C(NC1CCN(S(=O)(=O)c2ccccc2F)CC1)c1ccco1	16.6	3.8	3.9	87.2	-0.5	.
O=c1c(Cc2ccccc2)c(O)ccn1C1CCCCCCC1	34.7	19.9	37.1	124.1	21.3	.
CCc1ccc(C(=O)c2oc3nc(C)cc(C)c3c2N)cc1	29.4	44.5*	26.5	101.9	14.1	32.8*
CCN(CC)c1ncnc2c1cnn2Cc1ccc(C)cc1	28.5	30.8	-3.2	105.3	15.7	.
COc1ccc(C(=O)CSc2nnc(CNc3ccc(C)cc3C)n2Cc2ccco2)cc1	34.5	40.4*	22.6	88.4	10.6	23.9
CSCCC(C(=O)N(C)CC(=O)Nc1cccc(F)c1)N1C(=O)c2ccccc2C1=O (stereo unspecified)	2.6	-1.0	-5.7	89.9	11.3	.
CCCCc1ccc(C2C(C#N)=C(N)SC(N)=C2C#N)s1	32.9	50.5*	11.5	115.5	13.7	34.4*
COc1ccc(CCNS(=O)(=O)c2ccc(OC)cc2)cc1	41.1	43.9*	3.6	90.4	17.9	31.6
CCOC(=O)N1CCN(C(=O)CCc2c(C)nc3c(c(C)nn3-c3ccc(C)c(C)c3)c2C)CC1	30.4	40.0	29.7	117.0	15.4	35.5*
Cc1ccc(/C(N)=N/OC(=O)C(C)c2ccc([N+](=O)[O-])cc2)cc1 (stereo unspecified)	42.0	46.1*	38.2	95.6	-9.1	50.7*
Cc1cccc(Oc2coc3cc(O)ccc3c2=O)c1	33.7	47.8*	19.4	70.1	10.2	15.4
O=C(NCCc1ccccc1)c1cc(=O)[nH]c2ccccc12	-7.0	4.9	-2.8	92.2	4.3	.
